Assay outcomes (PubChem)
HCV inh: HCV inhibition. Potency, µM (doses to about 41.8 µM), inactives show at the highest dose activity change, negative = inhibition, usual class: inhibitors. Huh7.5.1 HCVcc-Cre infection, luciferase reporter, 44 h. 3.4% of 340,000 active; note: potency is the fitted concentration of half-maximal effect
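Luciferase read-out (15 sec integration) after a 15 min room-temperature substrate step quantifies HCVcc-Cre infection. Cells, 1,000 per well, had compound added 4 h post-plating, then virus at ~0.5 moi, and were cultured 44 h.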
MARV entry inh: inhibitors of Marburg virus binding or cell entry | Marburg virus pseudotyped entry inhibition, cell reporter | Potency, µM (top dose mostly 37.8 µM), for inactives: top-dose activity change, negative = inhibition, hits mostly inhibitors | 1.8% of 300,000 active | AID 540276; calls by dose curve; tested in HEK293 cells; note: potency is the fitted concentration of half-maximal effect
HCMV antiviral: blocks human cytomegalovirus replication | HFF cells, HCMV-luciferase reporter, 72 h; hits give low values | activity change, negative = inhibition, % at 57.5 µM | 4.5% of 410,000 active | AID 1259415; in the data active = activity change below about -60%; inconclusive = no clear call, values can overlap the other calls; inactive = above about -39%
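Human foreskin fibroblasts infected with luciferase-reporter HCMV at MOI 1 PFU/cell, compounds at two doses. Luciferase measured 72 h post infection; normalized to buffer-only basal and Salinomycin (10uM) controls.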
Pf growth 96h: P. falciparum growth inhibition at 96 hours; P. falciparum luciferase reporter growth, 96 h; Potency, µM (series often up to 28.7 µM), without a hit: at the highest dose activity change, negative = inhibition, actives largely listed as inhibitors; 6.9% of 320,000 active; AID 504834; note: potency is the fitted concentration of half-maximal effect
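Erythrocytes infected with luciferase-expressing P. falciparum were dispensed at 2% hematocrit and 0.05% parasitemia (final), then incubated with compounds 96 hours at 37 C in 5% CO2. Luminescence after detection reagent addition reported growth.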
Pf growth 48h: P. falciparum growth inhibition at 48 hours (one generation); P. falciparum luciferase growth in erythrocytes, 48 h; Potency, µM (top dose mostly 28.7 µM), for the others: top-dose activity change, negative = inhibition, most hits filed as inhibitors; AID 504832; 5.9% of 310,000 active; note: potency is the fitted concentration of half-maximal effect
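Cell-based growth assay: transgenic P. falciparum expressing firefly luciferase, cultured in red cells within RPMI 1640 containing 0.5% w/v Albumax, 24 mM bicarbonate and gentamycin. A drop in luciferase activity indicates inhibition.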
Lassa entry inh: Lassa virus entry inhibition; Lassa virus pseudotype entry inhibition, cell reporter; Potency, µM (titrated, usually from 37.9 µM), for the others: top-dose activity change, negative = inhibition, usual class: inhibitors; 1.2% of 300,000 active; AID 540256; calls by dose curve; tested in HEK293 cells; note: potency is the fitted concentration of half-maximal effect; nearly all actives have a fitted effect of over 50% in size
An asterisk follows results filed as active; ? = inconclusive; / = no result shown; [ ] = remark or other dose. This is a sample that favours compounds with a hit; in the whole collection about 14% have one here. Unless noted, calls come from the whole dose curve; as a rule, active = well fitted inhibition curve with a large enough effect; inconclusive = small, poorly fitted or top-dose-only effect, or another doubt; inactive = no such curve, though single readings can be large or run the other way. % is set by controls: 0 for no effect and ±100 for the full control effect.

SMILES	HCV inh	MARV entry inh	HCMV antiviral	Pf growth 96h	Pf growth 48h	Lassa entry inh
Cc1ccc(C(=O)NNC(=S)NC(=O)c2ccccc2)cc1	?	-10%	-85*	/	/	?
C=C(C)COc1ccc(-c2n[nH]c(C)c2-c2ccc(OC)cc2)c(O)c1	?	?	-106*	3.7µM*	?	?
CNC(=O)COc1ccc(NC(=O)CCn2nc(-c3ccc(C)cc3)c3ccccc3c2=O)cc1	/	?	-18	/	/	-2%[46.1 µM]
CC1CCc2c(sc3nnn(Cc4ccccc4Cl)c(=O)c23)C1 (stereo not drawn)	/	-2%[46.1 µM]	-12	/	/	-1%[46.1 µM]
CCN(CC)CCOc1nnc(-c2ccc(OC)cc2)c2ccccc12	-23%	/	-72*	-1%	-3%	/
COc1ccc(C2C(=O)N(C3CCCCCC3)CC(=O)N2Cc2ccccc2)cc1 (stereo not drawn)	/	/	-67*	/	/	?
CC(C)N1CCc2c(sc(NC(=S)NC(=O)c3ccccc3)c2C#N)C1	-23%	7%[46.1 µM]	9	0.47µM*	10µM*	13%
COc1ccc(N2CCN(C(=O)CC(C)S(=O)(=O)c3ccc4c(c3)NC(=O)CO4)CC2)cc1 (stereo not drawn)	?	?	?	?	8%	?
Cn1c(N)c(C(=O)COC(=O)/C=C/c2ccc(Cl)c(Cl)c2)c(=O)n(C)c1=O	-11%	2%[46.1 µM]	2	/	/	-10%[46.1 µM]
Cn1cccc1-c1cc(C(=O)N2CCc3c([nH]c4ccccc34)C2c2ccccn2)[nH]n1 (stereo not drawn)	-25%	?	9	0%	?	-40%
CC(C)c1cnc2c(c1SCC(=O)Nc1ccc(OC(F)(F)F)cc1)c(=O)n(C)c(=O)n2C	/	/	9	/	/	-6%[46.1 µM]
C[C@@H](CN1CCC(Cc2ccccc2)CC1)[C@@H](O)c1ccc(O)cc1	?	?	80	-14%	?	?
O=C(Nc1nccs1)C1CC(=O)N(c2ccc(Cl)cc2)C1 (stereo not drawn)	-6%	-14%[46.1 µM]	15	1%	-5%[5.75 µM]	15%[46.1 µM]
Cc1cccc(C)c1NC(=O)CSc1nc(C)c(CC(=O)c2ccc(Br)cc2)c(C)c1C#N	9%	?	43	?	20%	18µM*
COCCN(CCOC)S(=O)(=O)c1ccc(C(=O)Nc2nnc(C3CC3)o2)cc1	-2%	23%	17	/	-11%	-21%
N#CN=CN1CC=C(c2ccc(Cl)cc2)CC1	/	/	-40	/	/	/
O=C(c1ccc(-c2ccc(Cl)cc2)o1)N1CCN(c2ccc([N+](=O)[O-])cc2Cl)CC1	?	-1%	-80*	?	?	?
CN(C(=O)CSc1nc(-c2ccccc2)c(-c2ccccc2)o1)C1CCS(=O)(=O)C1 (stereo not drawn)	?	-15%	-64*	?	0%	-13%
Cc1ccc(C)c(OCCn2c(=O)c3c(ncn3C3CCCC3)n(Cc3ccccc3)c2=O)c1	?	5%	-11	2.6µM*	12µM*	2%
COc1ccc(NC(=O)CSc2nc3ccccc3nc2N2CCCC2)cc1	-19%	/	-5	?	-14%	/
CCN(CC)CCCNC(=O)c1oc2c(c1C)-c1nn(Cc3ccc(Cl)cc3)cc1CC2	/	/	-97*	/	/	-19%[46.1 µM]
Cc1ccc(-c2nnc(SCC(=O)N/N=C/c3c(C)nn(-c4ccccc4)c3C)n2-c2ccc(C)cc2)cc1	-3%	?	-39	?	13%	7.1µM*
COc1ccc(NC(=O)CSc2nc(C)cs2)c(OC)c1	-21%	/	-23	?	20%	/
COc1ccc(C(=O)NCCNc2nc3ccc(C)cc3cc2C#N)cc1	?	/	-11	9.3µM*	?	/
CN(C(=O)/C=C/c1ccc([N+](=O)[O-])s1)c1ccccc1	22µM*	/	?	?	?	/
SMILES	HCV inh	MARV entry inh	HCMV antiviral	Pf growth 96h	Pf growth 48h	Lassa entry inh
COC(=O)c1cc(S(=O)(=O)NCc2cc(OC)c(OC)c(OC)c2)cn1C	3%	/	-15	25%	8%	/
Cc1ccccc1NC(=O)Cn1c(=O)n(CCCCCC(=O)NCc2ccc3c(c2)OCO3)c(=O)c2sccc21	/	8%[46.1 µM]	?	/	/	?
Cn1cnnc1SCC(=O)Nc1cc(C(=O)O)cc(C(=O)O)c1	/	/	-1	/	/	13%[46.1 µM]
Cc1ccc(-c2csc3ncnc(N4CCN(C(=O)c5ccco5)CC4)c23)cc1	?	-30%	-10	?	?	?
COc1ccc(/C=N/NC(=O)c2cc(-c3ccccc3OC)nc3ccccc23)cc1COC(C)=O	11%	-23%	19	1.9µM*	12µM*	?
Clc1ccc(-c2ccc(/C=N/Nc3cc(N4CCOCC4)nc(N4CCOCC4)n3)o2)cc1	?	6.3µM*	-34	-2%	9.3µM*	6%
CN(C)S(=O)(=O)c1ccc(C(=O)Nc2ccccc2C(=O)O)cc1	6%	6%[46.1 µM]	41	13µM*	-12%	18%
CC(C)c1ccc(N(CC(=O)NCc2ccco2)C(=O)CCC(=O)Nc2ccccn2)cc1	?	-10%[46.1 µM]	-6	0.74µM*	-3%	/
c1csc(-c2nnc(NC3CCCCC3)c3ccccc23)c1	?	?	39	?	-13%	-17%
CCC(C)(C)C1CCc2[nH]nc(C(=O)NC(C)C)c2C1 (stereo not drawn)	-5%	/	?	?	?	/
CC(Sc1nnc(NC2CC2)s1)C(=O)Nc1ccc(N2CCOCC2)cc1 (stereo not drawn)	-4%	21%	24	2%	5%	-28%
COc1ccccc1C(=O)NCCC(=O)NC(C)c1ccc(-n2ccnc2)cc1 (stereo not drawn)	?	18%	-18	5%	-3%	5%
COc1ccc(NS(=O)(=O)c2ccc(-c3cnc(C4CC4)o3)cc2)cc1OC	?	/	-74*	?	-18%	/
CC1(C)CC(=O)c2cc(-c3nc(-c4ccc(Cl)cc4)cs3)c(=O)[nH]c2C1	/	-10%[46.1 µM]	-4	/	/	15%[46.1 µM]
C#CCOCCOCCOCCNc1nc(N2CCOCC2)nc(N2CCN(C(=O)[C@H]([C@@H](C)CC)n3cc([C@@H](N)Cc4ccc(O)cc4)nn3)CC2)n1	3%	/	/	?	1.5µM*	/
COC(=O)C1CCN(c2csc3ccc(Cl)cc3c2=O)CC1	/	/	24	/	/	7%[46.1 µM]
Clc1cccc(-n2ncc3c(NCCCN4CCOCC4)ncnc32)c1	/	/	6	/	/	?
O=C(Nc1ccccc1)c1nc2ccccc2s1	-21%	?	161	311%	202%	11µM*
NC(=O)C1(N2CCCCC2)CCN(C(=O)Nc2ccccc2C(F)(F)F)CC1	0%	1%	-18	1.7µM*	5%	-2%
CC1=C(C(=O)N(C)C)CC(CC(=O)NCCCN(C)C)C(=O)N1CCCN1CCCC1=O (stereo not drawn)	/	/	5	/	/	/
CCOC(=O)N1CCN(C(=O)c2ccc3c(c2)N(Cc2ccccc2)CCS3)CC1	?	/	?	12µM*	?	/
